Experiments:
Assay in all cases: DAPPL (digital affinity profiling via proximity ligation, sequencing); 10 mM Tris-HCl pH 7.5, 50 mM NaCl, 1 mM DTT, 4% glycerol, room temperature, 30 min; GST-TFs on glutathione beads, 16-mer random dsDNA library, 0.1% formaldehyde crosslink after washing; high values mean tight binding
Conditions in all cases: protein: recombinant; tags: N-terminal GST; dsDNA, one strand shown
[1] = target: T1, FLI1 (Homo sapiens, UniProt Q01543 1-452)
T1 sequence: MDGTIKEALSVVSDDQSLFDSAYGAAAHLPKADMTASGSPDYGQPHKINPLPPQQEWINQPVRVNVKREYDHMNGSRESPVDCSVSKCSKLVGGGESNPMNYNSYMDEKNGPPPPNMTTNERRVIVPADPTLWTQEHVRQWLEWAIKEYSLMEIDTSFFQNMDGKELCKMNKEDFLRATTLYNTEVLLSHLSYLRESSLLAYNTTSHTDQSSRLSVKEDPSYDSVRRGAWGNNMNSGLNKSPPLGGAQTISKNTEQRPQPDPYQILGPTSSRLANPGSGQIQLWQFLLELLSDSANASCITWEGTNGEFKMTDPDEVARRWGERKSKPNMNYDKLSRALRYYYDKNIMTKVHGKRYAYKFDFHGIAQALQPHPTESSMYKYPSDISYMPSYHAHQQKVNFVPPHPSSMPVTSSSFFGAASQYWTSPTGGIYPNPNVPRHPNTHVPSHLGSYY
How it was run: (§1)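 Human transcription factors were made in yeast as GST fusions, captured on glutathione beads and barcoded with DNA. With a tag-only sample included, the pool was incubated with 200 nmole of a random double-stranded 16-mer DNA library in Tris/NaCl/DTT/glycerol buffer at room temperature for 30 min, then crosslinked with 0.1% formaldehyde after washing, ligated by proximity, amplified and sequenced. For binding signal, each hexamer's read frequency for a factor is divided by its frequency for the tag-only sample.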

[2] = target: T2, ELK1 (Homo sapiens, UniProt P19419 1-428)
T2 sequence: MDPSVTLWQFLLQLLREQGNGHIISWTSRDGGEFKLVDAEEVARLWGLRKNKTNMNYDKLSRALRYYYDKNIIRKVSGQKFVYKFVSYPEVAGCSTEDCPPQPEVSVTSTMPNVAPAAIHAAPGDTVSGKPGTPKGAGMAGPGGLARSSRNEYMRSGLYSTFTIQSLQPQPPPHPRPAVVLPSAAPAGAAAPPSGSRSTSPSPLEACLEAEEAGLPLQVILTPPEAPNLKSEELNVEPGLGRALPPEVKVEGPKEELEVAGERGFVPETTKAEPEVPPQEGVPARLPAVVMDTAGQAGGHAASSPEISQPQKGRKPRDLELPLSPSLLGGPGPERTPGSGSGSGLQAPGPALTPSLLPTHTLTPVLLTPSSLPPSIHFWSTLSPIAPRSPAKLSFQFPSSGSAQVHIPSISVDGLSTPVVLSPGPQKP
How it was run: as §1

[3] = target: T3, GABPA (Homo sapiens, UniProt Q06546 1-454)
T3 sequence: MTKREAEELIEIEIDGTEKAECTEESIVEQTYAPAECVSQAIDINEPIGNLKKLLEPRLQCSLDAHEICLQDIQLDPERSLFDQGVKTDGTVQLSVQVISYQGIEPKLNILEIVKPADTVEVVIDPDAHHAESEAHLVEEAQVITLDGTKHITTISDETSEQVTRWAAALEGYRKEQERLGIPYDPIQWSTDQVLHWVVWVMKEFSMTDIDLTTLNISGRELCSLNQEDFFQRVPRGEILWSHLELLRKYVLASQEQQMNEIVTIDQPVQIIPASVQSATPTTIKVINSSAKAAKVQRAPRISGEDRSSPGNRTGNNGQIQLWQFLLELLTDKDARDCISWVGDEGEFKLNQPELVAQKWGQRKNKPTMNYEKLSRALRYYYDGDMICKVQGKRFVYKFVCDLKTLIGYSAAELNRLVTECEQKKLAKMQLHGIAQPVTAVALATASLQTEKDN
How it was run: as §1

[4] = target: T4, ERG (Homo sapiens, UniProt P11308 1-479)
T4 sequence: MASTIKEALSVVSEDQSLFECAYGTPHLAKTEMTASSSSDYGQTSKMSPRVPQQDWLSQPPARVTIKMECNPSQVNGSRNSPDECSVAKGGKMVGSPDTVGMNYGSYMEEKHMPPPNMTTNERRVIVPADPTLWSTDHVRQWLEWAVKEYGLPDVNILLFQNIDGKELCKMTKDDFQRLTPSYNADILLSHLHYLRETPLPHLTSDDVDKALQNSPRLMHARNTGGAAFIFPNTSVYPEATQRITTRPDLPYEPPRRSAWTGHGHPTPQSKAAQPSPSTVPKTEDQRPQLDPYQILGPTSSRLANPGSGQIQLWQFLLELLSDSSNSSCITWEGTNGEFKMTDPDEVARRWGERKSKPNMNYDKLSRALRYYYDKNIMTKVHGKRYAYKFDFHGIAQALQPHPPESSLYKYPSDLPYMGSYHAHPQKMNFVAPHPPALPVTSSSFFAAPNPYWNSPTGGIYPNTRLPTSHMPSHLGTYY
How it was run: as §1

[5] = target: ELF1 (Homo sapiens, UniProt P32519 1-619)
How it was run: as §1

[6] = target: T5, EHF (Homo sapiens, UniProt Q9NZC4 1-300)
T5 sequence: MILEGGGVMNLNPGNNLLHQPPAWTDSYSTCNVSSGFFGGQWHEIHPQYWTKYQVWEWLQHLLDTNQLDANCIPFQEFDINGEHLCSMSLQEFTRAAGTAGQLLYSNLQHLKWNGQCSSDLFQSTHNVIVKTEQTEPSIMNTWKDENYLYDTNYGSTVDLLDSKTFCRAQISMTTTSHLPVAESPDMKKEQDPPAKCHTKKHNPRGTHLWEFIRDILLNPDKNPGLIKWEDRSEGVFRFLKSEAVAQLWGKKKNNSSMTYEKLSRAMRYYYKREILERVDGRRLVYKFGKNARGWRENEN
How it was run: as §1

[7] = target: SPI1 (Homo sapiens, UniProt P17947 1-270)
How it was run: as §1

[8] = target: SPIB (Homo sapiens, UniProt Q01892 1-262)
How it was run: as §1

[9] = target: T6, ELK3 (Homo sapiens, UniProt P41970 1-407)
T6 sequence: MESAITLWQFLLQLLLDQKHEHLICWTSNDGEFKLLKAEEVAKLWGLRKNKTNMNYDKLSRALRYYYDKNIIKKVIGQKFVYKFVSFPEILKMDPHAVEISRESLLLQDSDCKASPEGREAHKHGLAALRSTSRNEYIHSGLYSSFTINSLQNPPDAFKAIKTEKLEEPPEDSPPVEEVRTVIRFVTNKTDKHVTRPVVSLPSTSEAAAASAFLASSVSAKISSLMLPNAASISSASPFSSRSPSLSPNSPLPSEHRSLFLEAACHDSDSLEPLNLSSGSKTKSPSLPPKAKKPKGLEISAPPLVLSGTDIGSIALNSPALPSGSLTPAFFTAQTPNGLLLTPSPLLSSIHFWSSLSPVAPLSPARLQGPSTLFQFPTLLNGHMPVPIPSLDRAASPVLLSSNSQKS
How it was run: as §1

Chain of SPIB (Q01892 whole entry): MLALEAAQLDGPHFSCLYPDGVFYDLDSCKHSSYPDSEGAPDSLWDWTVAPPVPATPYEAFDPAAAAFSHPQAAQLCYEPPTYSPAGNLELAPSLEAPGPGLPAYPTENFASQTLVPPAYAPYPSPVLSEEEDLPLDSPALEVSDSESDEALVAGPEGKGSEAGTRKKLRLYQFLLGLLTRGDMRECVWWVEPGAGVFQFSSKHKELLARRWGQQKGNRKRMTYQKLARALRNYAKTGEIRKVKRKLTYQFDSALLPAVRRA
Chain of ELF1 (P32519 whole entry): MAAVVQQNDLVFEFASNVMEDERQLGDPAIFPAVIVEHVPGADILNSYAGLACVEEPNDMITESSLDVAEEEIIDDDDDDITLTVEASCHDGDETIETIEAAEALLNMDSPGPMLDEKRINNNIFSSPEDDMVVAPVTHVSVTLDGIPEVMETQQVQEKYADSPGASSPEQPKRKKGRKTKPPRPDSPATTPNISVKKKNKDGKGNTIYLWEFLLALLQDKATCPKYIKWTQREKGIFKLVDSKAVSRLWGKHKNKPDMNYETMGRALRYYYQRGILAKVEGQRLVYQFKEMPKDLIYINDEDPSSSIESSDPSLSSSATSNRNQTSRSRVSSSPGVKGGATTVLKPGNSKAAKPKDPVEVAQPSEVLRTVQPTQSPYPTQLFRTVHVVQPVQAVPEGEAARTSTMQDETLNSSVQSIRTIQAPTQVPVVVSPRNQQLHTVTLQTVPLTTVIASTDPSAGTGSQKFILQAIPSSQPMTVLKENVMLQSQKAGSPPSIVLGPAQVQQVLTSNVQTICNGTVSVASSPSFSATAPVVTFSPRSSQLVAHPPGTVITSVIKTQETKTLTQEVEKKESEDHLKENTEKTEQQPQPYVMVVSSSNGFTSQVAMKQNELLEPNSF

TTCATG
binding signal [1]: 1.35 fold enrichment (6-mer frequency, TF over GST control) | binding signal [2]: 1.26 fold enrichment (6-mer frequency, TF over GST control) | binding signal [3]: 1.35 fold enrichment (6-mer frequency, TF over GST control) | binding signal [4]: 1.28 fold enrichment (6-mer frequency, TF over GST control) | binding signal [5]: 1.33 fold enrichment (6-mer frequency, TF over GST control) | binding signal [6]: 1.29 fold enrichment (6-mer frequency, TF over GST control) | binding signal [7]: 1.32 fold enrichment (6-mer frequency, TF over GST control) | binding signal [8]: 1.34 fold enrichment (6-mer frequency, TF over GST control) | binding signal [9]: 1.22 fold enrichment (6-mer frequency, TF over GST control)

GCTTTA
binding signal [1]: 1.19 fold enrichment (6-mer frequency, TF over GST control) | binding signal [2]: 1.13 fold enrichment (6-mer frequency, TF over GST control) | binding signal [3]: 1.08 fold enrichment (6-mer frequency, TF over GST control) | binding signal [4]: 1.05 fold enrichment (6-mer frequency, TF over GST control) | binding signal [5]: 1.09 fold enrichment (6-mer frequency, TF over GST control) | binding signal [6]: 1.09 fold enrichment (6-mer frequency, TF over GST control) | binding signal [7]: 1.16 fold enrichment (6-mer frequency, TF over GST control) | binding signal [8]: 1.09 fold enrichment (6-mer frequency, TF over GST control) | binding signal [9]: 1.24 fold enrichment (6-mer frequency, TF over GST control)

TATTTA
binding signal [1]: 1.48 fold enrichment (6-mer frequency, TF over GST control) | binding signal [2]: 1.5 fold enrichment (6-mer frequency, TF over GST control) | binding signal [3]: 1.39 fold enrichment (6-mer frequency, TF over GST control) | binding signal [4]: 1.38 fold enrichment (6-mer frequency, TF over GST control) | binding signal [5]: 1.42 fold enrichment (6-mer frequency, TF over GST control) | binding signal [6]: 1.43 fold enrichment (6-mer frequency, TF over GST control) | binding signal [7]: 1.46 fold enrichment (6-mer frequency, TF over GST control) | binding signal [8]: 1.39 fold enrichment (6-mer frequency, TF over GST control) | binding signal [9]: 1.61 fold enrichment (6-mer frequency, TF over GST control)

ATTTGA
binding signal [1]: 1.34 fold enrichment (6-mer frequency, TF over GST control) | binding signal [2]: 1.1 fold enrichment (6-mer frequency, TF over GST control) | binding signal [3]: 1.26 fold enrichment (6-mer frequency, TF over GST control) | binding signal [4]: 1.23 fold enrichment (6-mer frequency, TF over GST control) | binding signal [5]: 1.12 fold enrichment (6-mer frequency, TF over GST control) | binding signal [6]: 1.27 fold enrichment (6-mer frequency, TF over GST control) | binding signal [7]: 1.17 fold enrichment (6-mer frequency, TF over GST control) | binding signal [8]: 1.36 fold enrichment (6-mer frequency, TF over GST control) | binding signal [9]: 1.05 fold enrichment (6-mer frequency, TF over GST control)

TCTCGT
binding signal [1]: 1.34 fold enrichment (6-mer frequency, TF over GST control) | binding signal [2]: 1.11 fold enrichment (6-mer frequency, TF over GST control) | binding signal [3]: 1.15 fold enrichment (6-mer frequency, TF over GST control) | binding signal [4]: 1.11 fold enrichment (6-mer frequency, TF over GST control) | binding signal [5]: 1.24 fold enrichment (6-mer frequency, TF over GST control) | binding signal [6]: 1.22 fold enrichment (6-mer frequency, TF over GST control) | binding signal [7]: 1.24 fold enrichment (6-mer frequency, TF over GST control) | binding signal [8]: 1.3 fold enrichment (6-mer frequency, TF over GST control) | binding signal [9]: 1.19 fold enrichment (6-mer frequency, TF over GST control)

TAGATG
binding signal [1]: 1.28 fold enrichment (6-mer frequency, TF over GST control) | binding signal [2]: 1.29 fold enrichment (6-mer frequency, TF over GST control) | binding signal [3]: 1.27 fold enrichment (6-mer frequency, TF over GST control) | binding signal [4]: 1.27 fold enrichment (6-mer frequency, TF over GST control) | binding signal [5]: 1.29 fold enrichment (6-mer frequency, TF over GST control) | binding signal [6]: 1.26 fold enrichment (6-mer frequency, TF over GST control) | binding signal [7]: 1.3 fold enrichment (6-mer frequency, TF over GST control) | binding signal [8]: 1.24 fold enrichment (6-mer frequency, TF over GST control) | binding signal [9]: 1.31 fold enrichment (6-mer frequency, TF over GST control)

GATGGC
binding signal [1]: 1.27 fold enrichment (6-mer frequency, TF over GST control) | binding signal [2]: 1.36 fold enrichment (6-mer frequency, TF over GST control) | binding signal [3]: 1.34 fold enrichment (6-mer frequency, TF over GST control) | binding signal [4]: 1.3 fold enrichment (6-mer frequency, TF over GST control) | binding signal [5]: 1.34 fold enrichment (6-mer frequency, TF over GST control) | binding signal [6]: 1.33 fold enrichment (6-mer frequency, TF over GST control) | binding signal [7]: 1.37 fold enrichment (6-mer frequency, TF over GST control) | binding signal [8]: 1.41 fold enrichment (6-mer frequency, TF over GST control) | binding signal [9]: 1.19 fold enrichment (6-mer frequency, TF over GST control)

CATTCC
binding signal [1]: 1.29 fold enrichment (6-mer frequency, TF over GST control) | binding signal [2]: 1.2 fold enrichment (6-mer frequency, TF over GST control) | binding signal [3]: 1.27 fold enrichment (6-mer frequency, TF over GST control) | binding signal [4]: 1.25 fold enrichment (6-mer frequency, TF over GST control) | binding signal [5]: 1.25 fold enrichment (6-mer frequency, TF over GST control) | binding signal [6]: 1.19 fold enrichment (6-mer frequency, TF over GST control) | binding signal [7]: 1.25 fold enrichment (6-mer frequency, TF over GST control) | binding signal [8]: 1.3 fold enrichment (6-mer frequency, TF over GST control) | binding signal [9]: 1.3 fold enrichment (6-mer frequency, TF over GST control)
